# Experimental data taken from PubChem BioAssay (NCATS).
# Records with an inconclusive call do not appear. A call without a number means that no potency is given here. Active and inactive are the calls of the source. Unless noted, calls follow the shape of the dose curve; as a rule, active = well fitted curve in the direction sought with a large enough effect; inconclusive = small, poorly fitted or top-dose-only effect, or another doubt; inactive = no such curve, though single readings can be large; an effect the other way counts as inactive or inconclusive.
# Legend:
# [1] = target: Thyrotropin-releasing hormone receptor (Homo sapiens) (UniProt P34981); assay: qHTS for Small Molecule Agonists and Allosteric Enhancers of Human TRH Receptor: Validation Screen for Agonists (AID 493127;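 active = calcium activation more than 3 SD above the typical response in the agonist read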;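 also: intracellular calcium rise by fluo-8 fluorescence before TRH EC20 addition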); conditions: TRH receptor agonist cell assay; at 2 µM; stronger effect = higher value
# Summary of the method: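 TRHR-expressing cells were plated overnight in serum-containing medium, then loaded with fluo-8 calcium dye at room temperature for 30 min–1.5 h. After a 10 s baseline, compound was pin-transferred and calcium fluorescence (ex 480/em 530) read kinetically for agonist response.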
# [2] = Nrf2 qHTS screen for inhibitors: Validation (AID 493153; active = well fitted inhibition curve with a large enough effect in the main read-out, with a control signal flat, not every such curve was filed as active); conditions: A549 ARE-Fluc reporter, 18-24 h; Potency: luciferase luminescence; viability change: measured here: cytotoxicity max response; luciferase luminescence, at 46.1 µM (top of the series)
# Summary of the method: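 A549 cells carrying an ARE-driven firefly luciferase reporter, in 5% FBS OPTI-MEM, were treated with compounds in concentration-response for 18-24 h at 37°C. Viability was read by CellTiter-Fluor fluorescence, then Nrf2 activity by luciferase luminescence.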
# [3] = qHTS for Inhibitors of Cell Surface uPA Generation: Validation Assay (AID 493164); conditions: mouse cells, plasminogen activation; series mostly up to 38.3 µM;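 also: RAW 264.7 macrophage cells exposed to compound for 18 h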
# Summary of the method: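 RAW 264.7, 4000 cells/well, o/n plating; cpd 7-pt 1:5 dilution 2.45 nM–38.3 uM final; 18 h, 37 C/5% CO2; ATP-Lite, 5 s luminescence exposure.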
# [4] = target: Galactokinase (Homo sapiens) (UniProt P51570); assay: qHTS Validation Assay for Inhibitors of Human Galactokinase (GALK) (AID 493189); conditions: purified human GALK enzyme activity, qHTS 7-point titration; series mostly up to 57.5 µM
# Summary of the method: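 Luminescence from leftover ATP (Kinase-Glo Plus, 10 min) served as read-out after a 1 h room-temperature reaction of 5 nM GALK, 100 uM galactose and 35 uM ATP at pH8.0.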
# [5] = Validation screen for small molecules that induce DNA re-replication in SW480 colon adenocarcinoma cells (AID 504364); conditions: DNA re-replication phenotype (high-content imaging); series mostly up to 46.1 µM
# Summary of the method: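 SW480 cells seeded at 250 per well were exposed to compound or DMSO for 48 hr at 37 C, 5% CO2, then stained with Hoechst for 40 min. DNA content per nucleus was imaged (405 nm ex, 500-530 nm em).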
# [6] = target: Peptidyl-prolyl cis-trans isomerase NIMA-interacting 1 (Homo sapiens) (UniProt Q13526); assay: qHTS Validation Assay to Find Inhibitors of Pin1 (AID 504536; active = well fitted inhibition curve with a large enough effect in the polarisation, with a control signal flat, not every such curve was filed as active; the % refers to the polarisation); conditions: Pin1 fluorescence polarization peptide binding assay; series mostly up to 57.5 µM
# Summary of the method: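 Fluorescence polarization competition: compounds (titration) displace HiFluor-488-labeled Pin1-1b peptide from Pin1 (0.3 uM final) in pH 7.5 HEPES buffer with DTT, 10 min at room temperature; %Activity normalized to no-enzyme wells, curves fitted.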
# [7] = target: Phosphoglycerate kinase, glycosomal (Trypanosoma brucei brucei) (UniProt P07378); assay: qHTS Validation Assay to Find Inhibitors of Phosphoglycerate Kinase (AID 504547); conditions: enzymatic PGK inhibition, coupled luminescence read-out; series mostly up to 57.5 µM
# Summary of the method: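 Inhibition of the enzyme is judged by a Kinase-Glo Plus luminescent signal following a one-hour incubation at room temperature. Because 1,3-BPG is unstable, it is made in situ by GAPDH at 100nM final; no-PGK wells define the baseline.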
# [8] = target: phosphoglycerate mutase (Leishmania major) (UniProt Q4Q090); assay: qHTS Validation Assay to Find Inhibitors of Phosphoglycerate Mutase (AID 504548); conditions: biochemical enzyme activity; Potency: inhibition qHTS; series mostly up to 57.5 µM;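 also: end-point luminescence from Kinase-GloPlus after the PGAM reaction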
# Summary of the method: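 L. major PGAM (1.25nM final) was added to substrate buffer and pinned compound, incubated 45 minutes at room temperature, then Kinase-GloPlus added; luminescence read after 10 minutes. Buffer: 100 mM TEA pH 7.6, 5 mM MgCl2, 0.01% Tween-20.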
# [9] = Inducers of the Endoplasmic Reticulum Stress Response (ERSR) in human glioma: Validation (AID 504836); conditions: human glioma cells, ER stress response reporter; series mostly up to 38.3 µM
# Summary of the method: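 ERSR induction read as luciferase luminescence (Bright-Glo, 10 min at room temperature) in stably transfected human U87-MG glioma cells exposed to compounds for 16 h, using GRP78 as sensor.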
# [10] = target: Ubiquitin carboxyl-terminal hydrolase 1 (Homo sapiens) (UniProt O94782); assay: Inhibitors of USP1/UAF1: Pilot qHTS (AID 504865); conditions: purified USP1/UAF1, Ub-rhodamine cleavage fluorescence; series mostly up to 114 µM;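 also: rhodamine fluorescence freed from ubiquitin-rhodamine substrate followed over time; top concentration of the series differs between compounds; nearly all actives have a fitted effect of over 35% in size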
# Summary of the method: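 1nM USP1/UAF1 + cpd, 15 min RT; start w/ Ub-Rho 150nM final; kinetic FL 480/540 nm, 6 reads q60 s. Buffer 50mM HEPES pH 7.8, 0.5mM EDTA, 1mM TCEP, 0.01% Tween-20, 0.1 mg/ml BSA.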
# [11] = qHTS for Inhibitors of ATXN expression: Validation of Cytotoxic Assay (AID 588349); conditions: cytotoxicity counter-screen for ATXN expression inhibitors, cell viability; series mostly up to 57.1 µM
# Summary of the method: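 HEK293 cells were dosed with titrated compounds for 72 hr at 37 degrees C. Viability was read by CellTiter Glo luminescence, with intracellular ATP as the marker of cell survival.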
# [12] = qHTS for Inhibitors of ATXN expression: Validation (AID 588378); conditions: cell-based ATXN2 expression reporter assay, luminescence; series mostly up to 57.1 µM; also: nearly all actives have a fitted effect of over 75% in size
# Summary of the method: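 Cells: HEK293-ATXN2-FFLuc, phenol-red free DMEM, 2 h attachment. Compound pin-transfer, 24 h, 37 degrees C, 5% CO2. CellTiter-Fluor 30 min, Ex405/Em525; Bright-Glo 5 min, luminescence 2 s exposure.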
# [13] = target: Estrogen receptor (Homo sapiens) (UniProt P03372); assay: qHTS assay for small molecule antagonists of estrogen receptor alpha signaling (AID 588513; active = well fitted curve in the direction sought with a large enough effect in the signal ratio, with a control signal flat, not every such curve was filed as active; the % refers to the signal ratio); conditions: ER-alpha-UAS-bla HEK293, beta-lactamase ratio, antagonist mode; series mostly up to 76.9 µM
# Summary of the method: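 Beta-lactamase reporter, antagonist mode, HEK 293 GripTite cells; 0.5nM E2 stimulus, 18 h, 37 C; CCF4 dye 2 h RT; fluorescence. IC50 and efficacy from Hill fits, normalized to E2 and DMSO.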
# [14] = target: Estrogen receptor (Homo sapiens) (UniProt P03372); assay: qHTS assay for small molecule agonists of estrogen receptor alpha signaling (AID 588514; calls by dose curve; also: nearly all actives have a fitted effect of over 70% in size); conditions: ER-alpha-UAS-bla HEK293, beta-lactamase ratio, 18 h; series mostly up to 76.8 µM
# Summary of the method: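 ER-alpha-UAS-bla GripTite HEK 293 cells in medium with 2% charcoal/dextran-treated FBS were treated with compound titrations at 37 C for 18 hrs; beta-lactamase reporter read by CCF4 fluorescence after 2 hrs at RT.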
# [15] = target: Bile acid receptor (Homo sapiens) (UniProt Q96RI1); assay: qHTS assay for small molecule agonists of farnesoid X receptor signaling (AID 588527; calls by dose curve); conditions: HEK293T FXR-UAS-bla, beta-lactamase ratio, 16 h; stronger effect = higher value
# Summary of the method: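 Agonist-mode beta-lactamase reporter in GeneBLAzer FXR-UAS-bla HEK293T cells, titration up to 92 uM, 16 h exposure at 37 C, CCF4 fluorescence. Response scaled to DMSO (0%) and 100 uM chenodeoxycholic acid (100%), then Hill-fitted for EC50 and efficacy.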
# [16] = target: Glucocorticoid receptor (Homo sapiens) (UniProt P04150); assay: qHTS assay for small molecule agonists of glucocorticoid receptor signaling (AID 588532; active = well fitted curve in the direction sought with a large enough effect in the signal ratio, with a control signal flat; the % refers to the signal ratio); conditions: HeLa MMTV-bla, beta-lactamase ratio, agonist, 18 h; stronger effect = higher value; percent of dexamethasone control, DMSO zero
# Summary of the method: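 Using MMTV-bla HeLa cells in medium with 1% stripped FBS and 25 mM HEPES, compounds were titrated and incubated overnight-length (18 h). Beta-lactamase cleavage of CCF4 was quantified by dual-emission fluorescence.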
# [17] = target: DNA dC->dU-editing enzyme APOBEC-3G (Homo sapiens) (UniProt Q9HC16); assay: qHTS for inhibitors of Vif-A3G interactions: Validation (AID 588379); conditions: Vif-A3G protein interaction assay; series mostly up to 46.1 µM
# Summary of the method: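 HeLa cells stably expressing Vif and A3G-eYFP, 700 cells/well, incubated overnight at 37 deg C, then exposed to compound overnight at 37 deg C. Inhibition of Vif-mediated degradation read as increased yellow fluorescence (Ex 488/Em 500-530) by laser-scanning cytometry.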
# Thyrotropin-releasing hormone receptor (Homo sapiens), sequence (P34981 whole entry, looked up): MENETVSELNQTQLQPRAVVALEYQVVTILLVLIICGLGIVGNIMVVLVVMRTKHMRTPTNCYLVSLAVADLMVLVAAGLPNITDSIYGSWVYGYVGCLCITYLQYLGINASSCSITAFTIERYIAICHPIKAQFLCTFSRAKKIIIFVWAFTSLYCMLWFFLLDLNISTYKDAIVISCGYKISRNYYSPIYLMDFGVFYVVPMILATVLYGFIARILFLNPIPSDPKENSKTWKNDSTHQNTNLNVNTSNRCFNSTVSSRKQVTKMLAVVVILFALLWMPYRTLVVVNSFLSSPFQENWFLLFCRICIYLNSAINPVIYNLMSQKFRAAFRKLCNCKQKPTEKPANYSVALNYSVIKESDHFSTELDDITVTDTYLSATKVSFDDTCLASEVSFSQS
# Phosphoglycerate kinase, glycosomal (Trypanosoma brucei brucei), sequence (P07378 whole entry, looked up): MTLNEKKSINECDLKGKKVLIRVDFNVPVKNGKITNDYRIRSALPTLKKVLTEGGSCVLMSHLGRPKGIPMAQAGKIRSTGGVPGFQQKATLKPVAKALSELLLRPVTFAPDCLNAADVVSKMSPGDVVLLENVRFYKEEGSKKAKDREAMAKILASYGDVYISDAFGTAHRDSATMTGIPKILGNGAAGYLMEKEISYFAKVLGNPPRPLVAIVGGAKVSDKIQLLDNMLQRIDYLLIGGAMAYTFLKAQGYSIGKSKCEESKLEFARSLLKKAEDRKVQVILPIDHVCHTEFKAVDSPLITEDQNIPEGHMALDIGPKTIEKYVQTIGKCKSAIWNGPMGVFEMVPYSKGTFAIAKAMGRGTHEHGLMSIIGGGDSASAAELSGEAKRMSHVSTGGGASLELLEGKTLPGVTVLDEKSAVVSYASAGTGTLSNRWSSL
# Ubiquitin carboxyl-terminal hydrolase 1 (Homo sapiens), sequence (O94782 whole entry, looked up): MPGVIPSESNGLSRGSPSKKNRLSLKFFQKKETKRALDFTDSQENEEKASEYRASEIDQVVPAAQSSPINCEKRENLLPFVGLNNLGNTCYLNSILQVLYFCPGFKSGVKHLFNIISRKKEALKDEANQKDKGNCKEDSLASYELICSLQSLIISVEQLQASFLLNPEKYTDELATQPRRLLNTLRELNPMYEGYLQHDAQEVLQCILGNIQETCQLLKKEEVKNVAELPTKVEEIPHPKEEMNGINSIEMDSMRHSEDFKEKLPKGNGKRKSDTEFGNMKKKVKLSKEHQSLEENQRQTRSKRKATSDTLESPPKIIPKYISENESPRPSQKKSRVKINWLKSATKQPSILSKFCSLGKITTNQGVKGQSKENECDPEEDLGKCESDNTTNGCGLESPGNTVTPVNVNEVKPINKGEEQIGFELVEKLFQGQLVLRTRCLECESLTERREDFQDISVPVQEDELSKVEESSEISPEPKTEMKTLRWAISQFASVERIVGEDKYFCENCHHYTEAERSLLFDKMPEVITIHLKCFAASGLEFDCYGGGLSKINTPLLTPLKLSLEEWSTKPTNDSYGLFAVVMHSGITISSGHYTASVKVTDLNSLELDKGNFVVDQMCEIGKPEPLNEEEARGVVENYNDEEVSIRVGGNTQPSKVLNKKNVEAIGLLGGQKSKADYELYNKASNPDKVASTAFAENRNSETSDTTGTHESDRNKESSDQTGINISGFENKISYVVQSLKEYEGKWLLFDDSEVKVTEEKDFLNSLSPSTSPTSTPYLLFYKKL
# Peptidyl-prolyl cis-trans isomerase NIMA-interacting 1 (Homo sapiens), sequence (Q13526 whole entry, looked up): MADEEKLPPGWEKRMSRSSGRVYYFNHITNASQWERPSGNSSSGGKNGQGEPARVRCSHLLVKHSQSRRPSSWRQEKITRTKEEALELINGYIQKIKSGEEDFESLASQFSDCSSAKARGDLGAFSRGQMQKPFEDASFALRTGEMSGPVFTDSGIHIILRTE
# Galactokinase (Homo sapiens), sequence (P51570 whole entry, looked up): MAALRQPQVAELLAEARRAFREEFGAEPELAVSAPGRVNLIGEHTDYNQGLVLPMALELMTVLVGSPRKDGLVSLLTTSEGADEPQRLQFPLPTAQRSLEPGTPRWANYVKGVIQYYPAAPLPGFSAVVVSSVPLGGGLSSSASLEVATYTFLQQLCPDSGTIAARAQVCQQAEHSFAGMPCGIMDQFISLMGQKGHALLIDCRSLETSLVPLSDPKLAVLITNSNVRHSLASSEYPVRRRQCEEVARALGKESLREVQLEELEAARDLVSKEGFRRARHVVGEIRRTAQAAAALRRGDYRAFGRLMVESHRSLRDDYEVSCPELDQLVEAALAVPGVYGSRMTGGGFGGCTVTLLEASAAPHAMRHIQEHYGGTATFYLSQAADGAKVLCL
# phosphoglycerate mutase (Leishmania major), sequence (Q4Q090 1-553): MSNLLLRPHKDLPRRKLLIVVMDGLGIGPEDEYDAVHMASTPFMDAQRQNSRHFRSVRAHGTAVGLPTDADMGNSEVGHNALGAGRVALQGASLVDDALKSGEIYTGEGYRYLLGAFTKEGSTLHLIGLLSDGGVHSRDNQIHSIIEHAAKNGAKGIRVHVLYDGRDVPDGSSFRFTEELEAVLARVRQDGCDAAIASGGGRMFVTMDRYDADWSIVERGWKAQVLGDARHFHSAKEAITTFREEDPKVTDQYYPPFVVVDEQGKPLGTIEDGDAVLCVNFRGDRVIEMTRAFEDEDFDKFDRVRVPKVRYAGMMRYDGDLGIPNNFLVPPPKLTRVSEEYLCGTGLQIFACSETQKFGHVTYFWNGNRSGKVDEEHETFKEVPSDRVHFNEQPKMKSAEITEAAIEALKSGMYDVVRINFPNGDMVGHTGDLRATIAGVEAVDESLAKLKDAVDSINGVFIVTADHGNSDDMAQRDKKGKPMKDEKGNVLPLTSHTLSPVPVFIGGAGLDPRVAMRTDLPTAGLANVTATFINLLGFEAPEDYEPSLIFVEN
# Estrogen receptor (Homo sapiens), sequence (P03372 whole entry, looked up): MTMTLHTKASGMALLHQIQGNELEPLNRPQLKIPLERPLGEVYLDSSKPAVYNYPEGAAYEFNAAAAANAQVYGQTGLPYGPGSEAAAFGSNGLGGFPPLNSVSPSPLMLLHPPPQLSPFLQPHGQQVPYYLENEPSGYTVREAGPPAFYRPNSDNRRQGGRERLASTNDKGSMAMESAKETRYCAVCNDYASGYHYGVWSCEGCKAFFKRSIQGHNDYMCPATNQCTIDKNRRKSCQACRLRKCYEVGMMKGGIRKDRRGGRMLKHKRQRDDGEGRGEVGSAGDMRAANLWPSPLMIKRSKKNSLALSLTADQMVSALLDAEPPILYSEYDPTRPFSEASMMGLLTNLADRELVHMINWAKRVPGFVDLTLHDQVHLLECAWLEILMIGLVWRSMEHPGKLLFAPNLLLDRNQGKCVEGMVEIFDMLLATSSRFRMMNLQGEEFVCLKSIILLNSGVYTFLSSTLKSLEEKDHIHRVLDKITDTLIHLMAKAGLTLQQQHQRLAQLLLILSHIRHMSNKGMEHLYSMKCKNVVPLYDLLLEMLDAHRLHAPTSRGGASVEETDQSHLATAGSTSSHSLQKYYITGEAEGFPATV
# Bile acid receptor (Homo sapiens), sequence (Q96RI1 whole entry, looked up): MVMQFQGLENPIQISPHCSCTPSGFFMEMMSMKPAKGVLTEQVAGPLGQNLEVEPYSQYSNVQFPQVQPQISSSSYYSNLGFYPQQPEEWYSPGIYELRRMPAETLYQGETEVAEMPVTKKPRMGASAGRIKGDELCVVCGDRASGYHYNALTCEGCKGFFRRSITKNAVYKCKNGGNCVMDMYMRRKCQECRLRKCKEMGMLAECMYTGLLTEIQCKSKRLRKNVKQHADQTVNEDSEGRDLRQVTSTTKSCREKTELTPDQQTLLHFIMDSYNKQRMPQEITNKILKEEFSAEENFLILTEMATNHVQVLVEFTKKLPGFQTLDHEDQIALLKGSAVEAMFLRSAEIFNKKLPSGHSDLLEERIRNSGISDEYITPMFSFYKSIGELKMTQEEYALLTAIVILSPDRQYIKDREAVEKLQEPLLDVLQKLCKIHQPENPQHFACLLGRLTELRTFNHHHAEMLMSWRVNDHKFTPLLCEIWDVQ
# DNA dC->dU-editing enzyme APOBEC-3G (Homo sapiens), sequence (Q9HC16 whole entry, looked up): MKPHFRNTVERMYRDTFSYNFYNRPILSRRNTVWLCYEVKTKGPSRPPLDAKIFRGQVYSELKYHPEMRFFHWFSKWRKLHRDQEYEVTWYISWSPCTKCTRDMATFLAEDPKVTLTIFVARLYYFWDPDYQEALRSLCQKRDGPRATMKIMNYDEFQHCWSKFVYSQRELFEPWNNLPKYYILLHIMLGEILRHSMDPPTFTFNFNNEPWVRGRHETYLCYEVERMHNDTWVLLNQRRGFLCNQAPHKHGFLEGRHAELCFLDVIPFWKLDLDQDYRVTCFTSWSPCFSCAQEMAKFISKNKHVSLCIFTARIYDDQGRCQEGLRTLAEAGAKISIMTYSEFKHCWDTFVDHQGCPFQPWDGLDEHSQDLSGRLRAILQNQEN
# Glucocorticoid receptor (Homo sapiens), sequence (P04150 whole entry, looked up): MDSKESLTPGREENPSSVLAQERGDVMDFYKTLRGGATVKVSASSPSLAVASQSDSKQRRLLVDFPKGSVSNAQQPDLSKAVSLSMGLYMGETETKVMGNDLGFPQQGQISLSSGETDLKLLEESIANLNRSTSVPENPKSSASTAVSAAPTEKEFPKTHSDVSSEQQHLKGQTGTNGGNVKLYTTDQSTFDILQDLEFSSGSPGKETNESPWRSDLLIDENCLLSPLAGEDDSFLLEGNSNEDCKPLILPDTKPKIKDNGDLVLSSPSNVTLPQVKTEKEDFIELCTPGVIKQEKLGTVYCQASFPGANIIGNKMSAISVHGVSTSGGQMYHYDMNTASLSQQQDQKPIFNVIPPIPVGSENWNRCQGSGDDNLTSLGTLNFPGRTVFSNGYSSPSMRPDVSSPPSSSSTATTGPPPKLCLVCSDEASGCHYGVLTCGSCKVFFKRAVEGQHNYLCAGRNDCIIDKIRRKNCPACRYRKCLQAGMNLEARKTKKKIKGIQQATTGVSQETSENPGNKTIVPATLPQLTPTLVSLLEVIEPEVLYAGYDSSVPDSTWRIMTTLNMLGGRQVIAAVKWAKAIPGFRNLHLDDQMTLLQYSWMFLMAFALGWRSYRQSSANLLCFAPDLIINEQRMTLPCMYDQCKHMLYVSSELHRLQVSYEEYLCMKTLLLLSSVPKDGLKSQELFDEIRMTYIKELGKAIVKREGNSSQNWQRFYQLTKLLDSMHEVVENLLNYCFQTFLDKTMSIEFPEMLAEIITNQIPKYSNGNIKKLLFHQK
Structure (SMILES),activation [1],Potency [2],viability change [2],outcome [3],outcome [4],Potency [5],Potency [6],Potency [7],Potency [8],outcome [9],Potency [10],Potency [11],Potency [12],Potency [13],Potency [14],activation [15],activation [16],outcome [17]
CP(=O)(O)C1=CCNCC1,0.188% (inactive),inactive,-3.56%,inactive,inactive,inactive,inactive,inactive,inactive,inactive,inactive,inactive,inactive,,,,,
CN1C2CCC1CC(OC(c1ccccc1)c1ccccc1N)C2 (stereo unspecified),1.44% (inactive),inactive,-4.19%,inactive,inactive,inactive,inactive,inactive,inactive,inactive,inactive,,,,,,,
NC(C(=O)O)c1cc(=O)[nH]o1 (stereo unspecified),0.688% (inactive),inactive,-7.19%,inactive,inactive,inactive,inactive,inactive,inactive,inactive,inactive,inactive,inactive,,,,,
NC(=O)CI,-0.125% (inactive),inactive,7.18%,inactive,inactive,inactive,inactive,inactive,,inactive,inactive,inactive,inactive,,,,,
CCOC(=O)c1ncn2c1[C@@H]1CCCN1C(=O)c1cc(OC)ccc1-2,-0.25% (inactive),inactive,-9.51%,inactive,inactive,inactive,inactive,inactive,,inactive,inactive,inactive,inactive,,,,,
CC(N)c1cccc(Cl)c1Cl (stereo unspecified),-0.188% (inactive),inactive,5.17%,inactive,inactive,inactive,inactive,inactive,inactive,inactive,inactive,inactive,inactive,,,,,
NNC(N)=O,0.625% (inactive),inactive,-0.697%,inactive,inactive,inactive,inactive,inactive,,inactive,inactive,inactive,inactive,inactive,inactive,-1.54% (inactive),-1.3% (inactive),
CN(C(=O)Cc1ccc(Cl)c(Cl)c1)C(CN1CCCC1)c1cccc(OCC(=O)O)c1 (stereo unspecified),0.25% (inactive),inactive,-6.12%,inactive,inactive,inactive,inactive,,inactive,inactive,inactive,inactive,inactive,,,,,
CCCN(CCC)C1Cc2cc(OC)c(OC)cc2C1,-2.94% (inactive),inactive,11.4%,inactive,inactive,inactive,inactive,inactive,inactive,inactive,inactive,inactive,inactive,,,,,inactive
